The results in this text go back to PubChem BioAssay (Tox21).

Molecules are shown by their SMILES. Records with an inconclusive call do not appear. A number with no mark means an inactive call. The source made the active and inactive calls. Unless noted, the call rests on the fitted dose curve; in most records, active means well fitted curve in the direction sought with a large enough effect in the repeat runs; inconclusive means weak or mixed curves; inactive means no such curve, though single readings can be large; an effect the other way counts as inactive or inconclusive.

Experiment [1] in a line: qHTS assay to identify small molecule agonists of the vitamin D receptor (VDR) signaling pathway - cell viability counter screen (AID 743224). Further: series mostly up to about 63 µM; nearly all actives have a fitted effect of over 50% in size. The procedure, abridged:
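Viability is measured in the same wells as the VDR-bla reporter assay: after 16 h compound treatment and 2 h substrate loading, CellTiter-Glo is added and luminescence read 30 min later.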
For orientation: Quantitative high-throughput screening tests each substance at several concentrations.

Experiment [2] can be described thus: qHTS assay to identify small molecule antagonists of the vitamin D receptor (VDR) signaling pathway - cell viability counter screen (AID 743225). Further: nearly all actives have a fitted effect of over 50% in size. The procedure, abridged: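 Compounds were pinned onto VDR-bla HEK 293T cells together with 1-alpha,25-dihydroxyvitamin D3 at 3 nM final. After 16 h at 37C and 5% CO2 plus the reporter readout, cell viability was measured by CellTiter-Glo luminescence (30 min, room temperature).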

A short description of experiment [3]: qHTS assay to identify small molecule agonists of the NFkB signaling pathway (AID 1159509; active means well fitted curve in the direction sought with a large enough effect in the signal ratio in the repeat runs, not every such curve was filed as active; the % refers to the signal ratio; further: series mostly up to about 61 µM). The procedure, abridged: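 After overnight attachment, reporter cells received test compounds, DMSO or positive controls and were incubated 5 hr at 37 C. FRET substrate was then added for 1.5 hr at room temperature before dual-emission fluorescence reading.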
The nature of experiment [4]: qHTS assay to identify small molecule agonists of the NFkB signaling pathway - cell viability counter screen (AID 1159515; calls by dose curve; further: series mostly up to about 61 µM; nearly all actives have a fitted effect of over 55% in size). The method in brief:
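Multiplexed viability readout: after the 5 hr compound exposure and 1.5 hr FRET substrate step, CellTiter-Glo reagent went into the same NFkB-bla ME-180 wells; ATP luminescence was measured after 30 min at room temperature.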

A short description of experiment [5]: qHTS assay to identify small molecule agonists of the endoplasmic reticulum stress response signaling pathway (AID 1159516; active means well fitted activation curve with a large enough effect in the signal ratio in the repeat runs, not every such curve was filed as active; the % refers to the signal ratio). The procedure, abridged: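 Tox21 10K library screened in quantitative HTS format on ESRE-bla HeLa cells, a beta-lactamase reporter under ER stress response element control; 5 hr treatment, FRET read.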
The nature of experiment [6]: qHTS assay to identify small molecule agonists of the endoplasmic reticulum stress response signaling pathway - cell viability counter screen (AID 1159517; calls by dose curve; further: series mostly up to about 61 µM; nearly all actives have a fitted effect of over 50% in size). The procedure, abridged:
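Cells, HeLa ESRE-bla; density, 1,500/well; dosing, 5 hr at 37 C, 5% CO2; readout, CellTiter-Glo luminescence after 30 min RT.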

A short description of experiment [7]: qHTS assay to identify small molecule antagonists of the retinoid-related orphan receptor gamma (ROR-gamma) signaling pathway - cell viability counter screen (AID 1159520). Further: nearly all actives have a fitted effect of over 50% in size. The procedure, abridged: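 Cytotoxicity was read from cellular ATP (CellTiter-Glo luminescence) after 16 hr at 37 C with 1 uM doxycycline induction. The inducer was added 2 hr after compound transfer to Tet-on ROR gamma CHO cells.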

In experiment [8] the target is Nuclear receptor ROR-gamma (Homo sapiens) (UniProt P51449). Nature of the experiment: qHTS assay to identify small molecule antagonists of the retinoid-related orphan receptor gamma (ROR-gamma) signaling pathway (AID 1159521). The procedure, abridged:
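Test compounds were applied to Tet-on RORγ CHO cells 2 h ahead of doxycycline hyclate (1 uM final). Luciferase reporter activity was quantified by luminescence after 16 h at 37 C and 5% CO2.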

A short description of experiment [9]: qHTS assay to identify small molecule agonists of the AP-1 signaling pathway - cell viability counter screen (AID 1159525; calls by dose curve; further: nearly all actives have a fitted effect of over 55% in size). The procedure, abridged: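 Luminescent ATP readout (Cell Titer Glo, 30 min RT), normalised to DMSO and tetra n-octyl ammonium bromide controls. Cells were ME-180 AP-1-bla in 0.5% dialyzed FBS Opti-MEM, with a 5 h, 37 °C compound exposure.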

The nature of experiment [10]: qHTS assay to identify small molecule agonists of the AP-1 signaling pathway (AID 1159526; calls by dose curve).
Experiment [11] has as its target Retinoic acid receptor RXR-alpha (Homo sapiens) (UniProt P19793). Nature of the experiment: qHTS assay to identify small molecule agonists of the RXR signaling pathway (AID 1159527; calls by dose curve; further: nearly all actives have a fitted effect of over 35% in size). The method in brief: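 Using 9-cis retinoic acid as the reference agonist, chemicals were tested in HEK 293T cells […] for 16 hr; substrate loading lasted 2 hr at room temperature.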

A short description of experiment [12]: qHTS assay to identify small molecule agonists of the RXR signaling pathway - cell viability counter screen (AID 1159529). The method in brief:
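Compounds dissolved in DMSO were pinned onto HEK 293T cells carrying a beta-lactamase reporter under RXR-alpha control and incubated 16 hr. Cytotoxicity was then quantified by CellTiter-Glo luminescence.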

A short description of experiment [13]: qHTS assay to identify small molecule antagonists of the retinoic acid receptor (RAR) signaling pathway (AID 1159552; further: nearly all actives have a fitted effect of over 50% in size). The method in brief:
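Test chemicals and DMSO controls were pin-transferred onto C3RL4 cells a day after seeding; retinol (1 uM final) followed at once. Luminescent reporter output was quantified after 6 hr of co-incubation and 30 min with detection reagent.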

A short description of experiment [14]: qHTS assay to identify small molecule agonists of the retinoic acid receptor (RAR) signaling pathway (AID 1159553). The procedure, abridged: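 Agonist activity was scored in C3RL4 cells bearing a retinoic acid response element luciferase construct. Cells were treated with compounds for 6 hr at 37 C, and luciferase signal was measured as luminescence.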
A short description of experiment [15]: qHTS assay to identify small molecule antagonists of the estrogen related receptor (ERR) signaling pathway from Tox21 library - cell viability counter screen (AID 1224834). Further: nearly all actives have a fitted effect of over 30% in size. The procedure, abridged: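 Cytotoxicity of test substances is gauged in the same ERR cells used for the antagonist screen, after 17.5 h of compound treatment at 37 C, by CellTiter-Fluor fluorescence measured after 30 min.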

For experiment [16], the target named is Luciferin 4-monooxygenase (Photinus pyralis) (UniProt P08659). The experiment in a line: qHTS assay to identify small molecule inhibitors of firefly luciferase (AID 1224835). Further: series mostly up to about 120 µM; nearly all actives have a fitted effect of over 25% in size. The method in brief: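 Inhibition of purified Photinus luciferase is measured by luminescence. Substrate levels (D-luciferin, ATP) sit at their KM values. Each compound is tested in a concentration series.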

Experiment [17] is described as follows: qHTS assay to identify small molecule agonists of the constitutive androstane receptor (CAR) signaling pathway - cell viability counter screen (AID 1224836). Further: series mostly up to about 92 µM; nearly all actives have a fitted effect of over 45% in size. The procedure, abridged: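 23 h treatment, 37 C, 5% CO2. Cell line: HepG2 stably expressing hCAR with a CYP2B6-2.2kb construct. Co-treatment: PK11195, 0.75 uM final. Read-out: CellTiter-Fluor fluorescence intensity.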

Experiment [18] can be described thus: qHTS assay to identify small molecule antagonists of the constitutive androstane receptor (CAR) signaling pathway - cell viability counter screen (AID 1224837). Further: series mostly up to about 92 µM; nearly all actives have a fitted effect of over 45% in size. The procedure, abridged: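 Multiplexed cytotoxicity read-out for the CAR antagonist screen: double-stable HepG2-CYP2B6-hCAR cells co-treated with 50 nM CITCO (final) and compound over 15 concentrations, incubated 23 hr, then assessed by CellTiter-Fluor fluorescence.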

Experiment [19] addresses Nuclear receptor subfamily 1 group I member 3 (Homo sapiens) (UniProt Q14994). Nature of the experiment: qHTS assay to identify small molecule antagonists of the constitutive androstane receptor (CAR) signaling pathway (AID 1224838). Further: nearly all actives have a fitted effect of over 40% in size. Further: potency means the concentration at half of the fitted maximal effect. The method in brief: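 Compounds were titrated across 15 concentrations onto HepG2 cells double-stably expressing hCAR and a CYP2B6-2.2kb reporter, together with 50 nM CITCO (final). After 24 h at 37 C, luciferase activity was measured by luminescence.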

Experiment [20] in a line: qHTS assay to identify small molecule antagonists of the retinoid acid receptor (RAR) signaling pathway - cell viability counter screen (AID 1159551). Further: nearly all actives have a fitted effect of over 35% in size. The method in brief: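 Cytotoxicity counter screen in C3RL4 cells: 6 h compound exposure with 1 uM retinol (final), viability from cellular ATP by luminescence.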

Sequence of Retinoic acid receptor RXR-alpha (Homo sapiens) (P19793 whole entry, looked up): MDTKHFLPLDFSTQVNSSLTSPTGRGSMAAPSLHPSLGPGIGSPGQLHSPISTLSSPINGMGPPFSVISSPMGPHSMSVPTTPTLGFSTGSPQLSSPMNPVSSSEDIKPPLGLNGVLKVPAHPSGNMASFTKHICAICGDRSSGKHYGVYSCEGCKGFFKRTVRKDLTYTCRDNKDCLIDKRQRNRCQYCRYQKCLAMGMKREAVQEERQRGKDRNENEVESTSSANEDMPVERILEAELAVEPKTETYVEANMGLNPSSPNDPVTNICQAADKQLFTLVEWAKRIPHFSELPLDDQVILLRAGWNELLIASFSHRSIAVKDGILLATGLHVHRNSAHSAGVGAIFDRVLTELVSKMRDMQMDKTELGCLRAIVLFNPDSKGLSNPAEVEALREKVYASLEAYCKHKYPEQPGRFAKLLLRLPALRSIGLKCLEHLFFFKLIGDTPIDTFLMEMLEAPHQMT
Sequence of Nuclear receptor subfamily 1 group I member 3 (Homo sapiens) (Q14994 whole entry, looked up): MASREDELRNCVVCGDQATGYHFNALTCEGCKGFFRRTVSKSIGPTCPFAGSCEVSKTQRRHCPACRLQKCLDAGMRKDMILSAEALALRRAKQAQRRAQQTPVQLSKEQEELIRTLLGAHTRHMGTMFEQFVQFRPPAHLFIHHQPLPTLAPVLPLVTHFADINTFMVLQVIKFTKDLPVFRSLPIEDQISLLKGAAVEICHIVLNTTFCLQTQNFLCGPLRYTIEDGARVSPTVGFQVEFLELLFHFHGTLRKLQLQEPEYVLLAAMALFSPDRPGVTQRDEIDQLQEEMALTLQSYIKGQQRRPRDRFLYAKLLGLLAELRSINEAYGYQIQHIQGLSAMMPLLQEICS
Sequence of Luciferin 4-monooxygenase (Photinus pyralis) (P08659 whole entry, looked up): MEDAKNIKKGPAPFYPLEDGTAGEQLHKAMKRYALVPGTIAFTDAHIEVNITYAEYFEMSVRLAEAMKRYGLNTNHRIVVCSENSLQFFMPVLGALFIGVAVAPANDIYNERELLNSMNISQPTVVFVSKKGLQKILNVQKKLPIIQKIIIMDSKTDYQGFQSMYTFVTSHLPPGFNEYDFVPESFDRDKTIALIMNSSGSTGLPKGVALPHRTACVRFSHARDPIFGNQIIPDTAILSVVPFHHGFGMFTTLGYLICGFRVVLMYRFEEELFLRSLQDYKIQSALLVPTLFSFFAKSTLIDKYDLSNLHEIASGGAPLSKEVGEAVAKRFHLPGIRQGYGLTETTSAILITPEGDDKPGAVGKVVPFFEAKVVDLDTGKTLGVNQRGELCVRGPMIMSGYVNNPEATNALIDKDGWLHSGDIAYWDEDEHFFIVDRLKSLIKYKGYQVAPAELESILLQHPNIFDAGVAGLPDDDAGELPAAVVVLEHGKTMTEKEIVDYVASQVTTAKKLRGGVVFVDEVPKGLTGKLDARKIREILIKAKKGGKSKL

`Nc1nc(-c2ccccc2)c(Br)c(=O)[nH]1`: the result in [1], in experiment [2], in experiment [3], in experiment [4], in [5] and in experiment [6] was inactive. The call in experiment [7], in experiment [8], in experiment [9], in experiment [10], in [12] and in [13] was inactive. The call in experiment [15], in [17] and in experiment [18] was inactive. The Potency entry in experiment [11], in experiment [14], in experiment [16] and in experiment [19] was “inactive” each time.

As to `Fc1ccccc1`, the outcome in experiment [1], in [2], in experiment [3], in [4], in experiment [5] and in experiment [6] was inactive. Moreover, the outcome in experiment [7], in experiment [8], in experiment [9], in [10], in experiment [12] and in experiment [13] was inactive. Further, the molecule was classed as inactive in [15], in experiment [17] and in experiment [18]. For the same molecule, the Potency result in [11], in [14], in experiment [16] and in experiment [19] was “inactive” throughout.

Consider `O=C(O)c1cc2ccccc2nc1C(=O)O`, for which the outcome in experiment [2], in experiment [3], in experiment [4], in [5], in experiment [6] and in experiment [7] was inactive. Also, the molecule was classed as inactive in [8], in experiment [10], in experiment [12], in experiment [20], in [13] and in experiment [15]. Besides, the call in experiment [17] and in [18] was inactive. Besides, the Potency result in [11], in experiment [14], in [16] and in [19] was “inactive” in each case.

As to `O=C(O)[C@H](O)c1ccccc1`, the molecule was called inactive in [1], in experiment [2], in [3], in [4], in experiment [5] and in [6]. The result in experiment [7], in experiment [8], in experiment [9], in experiment [10], in experiment [12] and in [20] was inactive. The call in [13], in experiment [17] and in experiment [18] was inactive. Further, the Potency result in [11], in experiment [16] and in experiment [19] was “inactive” throughout.

On to `CCCCCCCCCCCCCCCCCC#N`, for which the outcome in experiment [1], in experiment [2], in experiment [3], in [4], in [5] and in [6] was inactive. The outcome in [7], in [8], in experiment [9], in experiment [10], in [12] and in experiment [20] was inactive. The outcome in experiment [13], in experiment [15], in [17] and in [18] was inactive. The Potency entry in experiment [11], in experiment [16] and in experiment [19] was “inactive” throughout.

Take `CC(=O)C(C)O` (stereo unspecified): the molecule was called inactive in experiment [1], in experiment [2], in experiment [3], in experiment [4], in [5] and in experiment [6]. The molecule was classed as inactive in experiment [7], in experiment [8], in experiment [9], in experiment [10], in experiment [12] and in [13]. The outcome in [15], in experiment [17] and in [18] was inactive. Moreover, the Potency entry in experiment [11], in [14], in experiment [16] and in [19] was “inactive” throughout.

For the molecule `CC1CCc2c(N3CCC(O)CC3)c(F)cc3c(=O)c(C(=O)O)cn1c23` (stereo unspecified), the molecule was called inactive in experiment [1], in experiment [2], in [3], in experiment [4], in experiment [5] and in [6]. In addition, the molecule was called inactive in experiment [7], in experiment [8], in experiment [9], in experiment [10], in experiment [12] and in experiment [20]. In addition, the result in [13], in experiment [15], in experiment [17] and in [18] was inactive. Also, the Potency entry in [11] and in experiment [16] was “inactive” in each case. For the same molecule, in [19], the Potency was 23.7 µM (active).
